From the OligoGym collection

Target: C5AR1
Assay: pooled miR-30 sensor sort-seq; sequence = guide strand
Conditions: shRNA
Further: reference of the scale not given here.

| Sequence | sensor-assay potency score (higher = more potent) |
| --- | --- |
| TTAGAAGTTTTATCCACAGGGG | -0.274 |
| TGAAAGTGTAACAAATCGTGAG | 0.282 |
| TAACTCACTTACAAGAGCTTAG | -0.132 |
| TAGAAGTTTTATCCACAGGGGT | -0.173 |
| TTCAGCAGCAGGAAGGTGGGTG | 0.301 |
| TACTTGTCTGTATTCTGAGTTC | -0.656 |
| TAAGGTAACACCATCCCACGAA | 0.399 |
| TTAAACACCAGCAGAAAGCGGT | -0.159 |
| TTTGTCGTGGCTGTAGTCCACG | -0.519 |
| ATAGTGTCCACTGTGGAGCGCG | -0.598 |
| TGATGCTGTACAATGGACGTGA | 0.655 |
| TCTTCAGTCAACACGTTCCGGA | -0.631 |
| TACATATTTTCCAACTTGCCAT | -0.462 |
| TTGAGGTCCAGGGTATCCTTGT | -0.809 |
| TTATTCAGCAGCAGGAAGGTGG | -0.586 |

Target: C5orf51
Assay: as above
Conditions: shRNA

| Sequence | sensor-assay potency score (higher = more potent) |
| --- | --- |
| TTGATGGATTTGAACATTCTTT | -0.74 |
| TATCTTAATGTAATACCGCTGT | -0.406 |
| TATTAGTGACATAACATCTGTA | 0.937 |
| TAGAACATGATTACACAGGATG | -0.681 |
| AAAATCTTCATCTACTAGCTTG | -0.0873 |
| TTTAGCTGTGTCTAGATCTTGG | 0.753 |
| TTTATCTTCATTACTCACTTGA | 1.06 |
| TTAACTAAGTCTAAAAGCCTAG | -0.498 |
| TTATTAGTGACATAACATCTGT | -0.587 |
| TTGTATTCCATTCTTGTTCTTT | -0.072 |
| TTAACTGGATAGGACATCGATA | -1.18 |
| TTCAATATCAGAACTTCTGTAA | 0.18 |

Target: C5orf56
Assay: as above
Conditions: shRNA

| Sequence | sensor-assay potency score (higher = more potent) |
| --- | --- |
| TTCTTTCCAGAATCTTGGCTGT | 0.101 |
| TTATAAGCTGCATGAGAGCAGG | -0.803 |
| TTTGAAGATTCCCTTGGTGTGT | -0.413 |
| AAAGGAGACATTTCTTTCCAGA | -0.416 |
| TTGATGACGAGGAAAAAGGAGA | -0.938 |
| AATCTTGGCTGTAAGCAGCAGA | -0.53 |
| TTTCTTTCCAGAATCTTGGCTG | 0.311 |
| TCCAATAGGCTACAAACTCTGG | -1.19 |
| TTCACTGCTGCATTGCTGCCAT | -0.146 |
| TTGAAGATTCCCTTGGTGTGTT | 0.717 |
| TTGTTCACTGCTGCATTGCTGC | -0.868 |
| AACACTTGCTGAATAAATGAGT | -0.962 |
